In the supplement of paper PMC6089552:
Hit rate of the full screen: of about 3,200 compounds, about 300 (9.4%) showed activity. For the sample, actives were picked, then their nearest neighbours and some compounds at random.

Tested on: A673/TR/shEF
Assay: cell viability (LOESS-normalised, relative to median of negative controls) (log2 ratio); higher = more viable cells (less compound effect), active = hit call of the paper (over 3 MAD below the median)
Conditions: treatment time: 72 h
In short: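 A673/TR/shEF Ewing sarcoma cells were plated at 1,500 per well in 384-well plates and cultured with or without doxycycline, added 24 h before compounds, to induce EWS-FLI1 shRNA knockdown. Library compounds at two or more concentrations, alongside DMSO controls, were applied for three days. Cell viability was measured by CellTiter-Glo luminescence on an Envision reader. Readings were LOESS-corrected per plate, divided by the median of negative controls and log2-transformed, and hits were wells lying at least three median absolute deviations from the median of all screened wells.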

[1] = 0.25 µM, library screen: screen1, EWS-FLI1 expression: high (no doxycycline)
[2] = 0.25 µM, library screen: screen1, EWS-FLI1 expression: low (doxycycline-induced shRNA knockdown)
[3] = 2.5 µM, library screen: screen1, EWS-FLI1 expression: high (no doxycycline)
[4] = 2.5 µM, library screen: screen1, EWS-FLI1 expression: low (doxycycline-induced shRNA knockdown)
[5] = 0.25 µM, library screen: screen2, EWS-FLI1 expression: high (no doxycycline)
[6] = 0.25 µM, library screen: screen2, EWS-FLI1 expression: low (doxycycline-induced shRNA knockdown)
[7] = 2.5 µM, library screen: screen2, EWS-FLI1 expression: high (no doxycycline)
[8] = 2.5 µM, library screen: screen2, EWS-FLI1 expression: low (doxycycline-induced shRNA knockdown)
[9] = 0.103 µM, library screen: screen3, EWS-FLI1 expression: high (no doxycycline)
[10] = 0.103 µM, library screen: screen3, EWS-FLI1 expression: low (doxycycline-induced shRNA knockdown)
[11] = 0.308 µM, library screen: screen3, EWS-FLI1 expression: high (no doxycycline)
[12] = 0.308 µM, library screen: screen3, EWS-FLI1 expression: low (doxycycline-induced shRNA knockdown)
[13] = 0.926 µM, library screen: screen3, EWS-FLI1 expression: high (no doxycycline)
[14] = 0.926 µM, library screen: screen3, EWS-FLI1 expression: low (doxycycline-induced shRNA knockdown)
[15] = 2.8 µM, library screen: screen3, EWS-FLI1 expression: high (no doxycycline)
[16] = 2.8 µM, library screen: screen3, EWS-FLI1 expression: low (doxycycline-induced shRNA knockdown)
[17] = 8.3 µM, library screen: screen3, EWS-FLI1 expression: high (no doxycycline)
[18] = 8.3 µM, library screen: screen3, EWS-FLI1 expression: low (doxycycline-induced shRNA knockdown)
[19] = 25 µM, library screen: screen3, EWS-FLI1 expression: high (no doxycycline)
[20] = 25 µM, library screen: screen3, EWS-FLI1 expression: low (doxycycline-induced shRNA knockdown)
[21] = 0.025 µM, library screen: screen1, EWS-FLI1 expression: high (no doxycycline)
[22] = 0.025 µM, library screen: screen1, EWS-FLI1 expression: low (doxycycline-induced shRNA knockdown)
[23] = 25 µM, library screen: screen1, EWS-FLI1 expression: high (no doxycycline)
[24] = 25 µM, library screen: screen1, EWS-FLI1 expression: low (doxycycline-induced shRNA knockdown)

Measured: cell viability (log2)

CC(=O)N1CCC[C@H]1C(=O)O
inactive: [1] 0.138 | [2] 0.0212 | [3] 0.184 | [4] 0.0486

C=C1c2cc(OC)ccc2NC(=O)N1c1ccccc1
inactive: [1] 0.0622 | [2] 0.09 | [3] 0.104 | [4] 0.0838

CC(C)NC[C@H](O)c1ccc(O)c(O)c1
inactive: [5] 0.15 | [6] 0.0965 | [7] 0.0541 | [8] 0.0273

COC(=O)C[C@H]1C(C)(C)[C@@H](OC(C)=O)[C@@H]2CC3=C4CC(=O)O[C@@H](c5ccoc5)[C@]4(C)CC[C@@H]3[C@@]1(C)C2=O
inactive: [1] 0.0358 | [2] 0.0144 | [3] 0.0778 | [4] 0.108

O=c1cc(O)cc(/C=C/c2ccc(O)c(O)c2)o1
inactive: [5] 0.159 | [6] 0.05 | [7] 0.0405 | [8] 0.104

COc1cc(O)cc(/C=C/c2ccccc2)c1
inactive: [1] 0.0443 | [2] 0.0713 | [3] 0.167 | [4] 0.125

Oc1ccc(/C=C/c2cc(O)cc(O)c2)cc1
inactive: [9] 0.0131 | [10] 0.0367 | [1] 0.0839 | [2] 0.0347 | [11] -0.0479 | [12] 0.0776 | [13] 0.0102 | [14] 0.0306 | [3] 0.127 | [4] 0.2 | [15] -0.00513 | [16] 0.017 | [17] -0.0335 | [18] 0.0785 | [20] 0.0525
active: [5] -1.5 | [6] -1.81 | [7] -2.99 | [8] -3.07 | [19] -0.23

Oc1cc(O)cc(/C=C/c2ccccc2)c1
inactive: [1] 0.0674 | [2] 0.00318 | [3] 0.07 | [4] 0.0614

COc1cc(/C=C/CO)ccc1O
inactive: [1] 0.0482 | [2] 0.111 | [3] 0.0791 | [4] 0.0869

Oc1cc(O)cc(/C=C/c2ccc(O)c(O)c2)c1
inactive: [21] 0.0929 | [22] 0.00184 | [1] 0.117 | [2] 0.0696 | [5] -0.0238 | [6] 0.0864 | [3] 0.0516 | [4] 0.151 | [7] 0.187 | [8] 0.0106 | [24] 0.162
active: [23] -0.42

C=C1CC/C=C(/C)CC[C@@H]2[C@@H]1CC2(C)C
inactive: [1] 0.102 | [2] 0.0257 | [3] 0.165 | [4] 0.118

CC1(C)CC[C@]2(C(=O)O)[C@H](O)C[C@]3(C)C(=CC[C@@H]4[C@@]5(C)CC[C@H](O)C(C)(C)[C@@H]5CC[C@]43C)[C@@H]2C1
inactive: [1] 0.0739 | [2] 0.0342 | [3] 0.0945 | [4] 0.121

CC1(C)C(=O)CCC2(C)C1CC(O)C1(C)C2CCC2(C)C(c3ccoc3)OC(=O)C3OC321 (configuration not stated)
inactive: [1] 0.0271 | [2] -0.0613 | [3] 0.1 | [4] -0.017

NC(N)=NCCSSCCN=C(N)N
inactive: [5] 0.208 | [6] 0.0937 | [7] 0.0577 | [8] 0.063

O=c1cccc2ccc(O)c(O)c2c1O
inactive: [1] 0.0319 | [2] -0.0442 | [3] 0.142 | [4] -0.0155

COc1cc(Cc2cnc(N)nc2N)cc(OC)c1OC
inactive: [1] 0.149 | [2] 0.184 | [3] 0.204 | [4] 0.321
active: [5] -0.215 | [6] -0.0762 | [7] -1.67 | [8] -2.59

COc1ccc(CN2CCN(Cc3cc(OC)c(OC)c(OC)c3)CC2)cc1
inactive: [1] 0.174 | [2] 0.0733 | [3] 0.142 | [4] -0.0868

COc1cc(O)cc(OC)c1OC
inactive: [1] 0.0343 | [2] 0.0156 | [3] 0.173 | [4] 0.0956

COc1ccc(-c2coc3cc(OC)cc(O)c3c2=O)cc1
inactive: [1] 0.0141 | [2] 0.0676 | [3] 0.102 | [4] 0.184

COc1cc(CN2CCN(Cc3ccco3)CC2)cc(OC)c1
inactive: [1] -0.0146 | [2] 0.0935 | [3] 0.0118 | [4] 0.0977

CCCS(=O)(=O)Nc1ccc(F)c(C(=O)c2c[nH]c3ncc(-c4ccc(Cl)cc4)cc23)c1F
active: [19] -0.179
inactive: [9] 0.0151 | [10] 0.0756 | [11] -0.0936 | [12] 0.103 | [13] -0.131 | [14] 0.105 | [15] -0.159 | [16] 0.126 | [17] -0.177 | [18] 0.106 | [20] 0.0931

COc1c(Cl)c(C)c2c(c1Cl)OC(=O)c1c(C)c(Cl)c(O)c(Cl)c1O2
inactive: [1] 0.0361 | [2] 0.0285 | [3] 0.0998 | [4] 0.0885

CC1CN(S(=O)(=O)c2cccc3cnccc23)CCN1 (configuration not stated)
inactive: [5] 0.246 | [6] 0.094 | [7] 0.214 | [8] 0.111

CN([C@@H](Cc1ccc(OS(=O)(=O)c2cccc3cnccc23)cc1)C(=O)N1CCN(c2ccccc2)CC1)S(=O)(=O)c1cccc2cnccc12
inactive: [21] 0.267 | [22] 0.00847 | [1] 0.23 | [2] -0.0263 | [5] 0.0748 | [6] 0.07 | [4] 0.0275 | [7] 0.166 | [8] -0.012 | [24] 0.00423
active: [3] -0.171 | [23] -0.315

COc1ccccc1NC1CC(C)N(C(=O)c2ccc(C)cc2)c2c(C)cccc21 (configuration not stated)
inactive: [1] 0.107 | [2] 0.0693 | [3] 0.128 | [4] 0.111

Nc1ccc(C(=O)NCC(=O)O)cc1
inactive: [1] 0.0323 | [2] 0.126 | [3] 0.15 | [4] 0.151

CC(C)C[C@H](NC(=O)[C@H](CCC(=O)O)NC(=O)CNC(=O)c1ccc(/C=C/C(=O)O)cc1)C(N)=O
inactive: [22] 0.0951 | [1] -0.0717 | [2] 0.0592 | [3] -0.0597 | [4] 0.0308 | [23] -0.00491 | [24] -0.0971
active: [21] -0.138

CCCN(CCC)C(=O)C(CCC(=O)O)NC(=O)c1ccccc1 (configuration not stated)
inactive: [1] 0.188 | [2] 0.0317 | [5] 0.129 | [6] 0.0785 | [3] 0.223 | [4] 0.0771 | [7] 0.121 | [8] 0.115

CC(=O)O[C@@H]1CC2C(C)(C)C(=O)CC[C@]2(C)C2CC[C@]3(C)C(=CC(=O)O[C@H]3c3ccoc3)[C@@]21C (some centres not stated)
inactive: [1] 0.0774 | [2] 0.142 | [3] 0.182 | [4] 0.164

CCCCC(=O)N(Cc1ccc(-c2ccccc2-c2nn[nH]n2)cc1)[C@H](C(=O)O)C(C)C
inactive: [9] 0.0298 | [10] -0.0095 | [11] 0.124 | [12] 0.0801 | [13] 0.0765 | [14] 0.054 | [15] 0.0694 | [16] 0.124 | [17] 0.00201 | [18] 0.078 | [19] 0.137 | [20] 0.104

COc1ccc(/C=C/C(=O)O)cc1OC
inactive: [1] -0.00585 | [2] -0.00138 | [3] 0.164 | [4] 0.0104

CC(C)N1C(=O)C(=Cc2cccs2)SC1=S
inactive: [1] 0.108 | [2] 0.0522 | [3] 0.148 | [4] 0.0877

O=C1CC[C@]23/C=C/C(=O)NCCCCNCCCNC(=O)/C=C/c4ccc(c2c4)O[C@@H]3C1
inactive: [1] 0.0958 | [2] 0.0883 | [3] 0.0986 | [4] 0.157

COc1cc([C@@H]2c3cc4c(cc3[C@@H](O[C@@H]3O[C@@H]5CO[C@@H](c6cccs6)O[C@H]5[C@H](O)[C@H]3O)[C@H]3COC(=O)[C@H]23)OCO4)cc(OC)c1O
inactive: [9] -0.0319 | [10] -0.00588 | [12] -0.0159
active: [1] -0.797 | [2] -0.349 | [11] -0.326 | [13] -0.931 | [14] -0.262 | [3] -1.74 | [4] -0.557 | [15] -1.32 | [16] -0.472 | [17] -2.12 | [18] -0.477 | [19] -3.07 | [20] -0.784

COc1cc([C@@H]2c3cc4c(cc3[C@@H](O[C@@H]3O[C@@H]5CO[C@@H](C)O[C@H]5[C@H](O)[C@H]3O)[C@H]3COC(=O)[C@H]23)OCO4)cc(OC)c1O
active: [3] -0.176 | [7] -0.711 | [15] -0.212 | [17] -0.857 | [18] -0.166 | [19] -1.25 | [20] -0.367
inactive: [9] 0.16 | [10] 0.0754 | [1] 0.0215 | [2] 0.0298 | [5] 0.197 | [6] 0.0698 | [11] 0.0781 | [12] 0.0446 | [13] 0.0107 | [14] 0.0985 | [4] 0.00733 | [8] 0.00714 | [16] -0.0251

CCCC(CC)CCOC(=O)COc1cc(Cl)c(Cl)cc1Cl (configuration not stated)
inactive: [1] 0.0358 | [2] 0.0314 | [3] 0.0377 | [4] 0.068
